This is a sample that favours compounds with a hit; in the whole collection about 7.5% have one here.
ELG1 genotoxic = genotoxicity induction in ELG1-luciferase HEK293T cells | HEK293T ELG1-luciferase reporter, luminescence, 16 h | Potency, µM (highest dose often 46 µM), without a hit: top-dose activity change, positive = activation, most hits filed as activators | actives 1.3% (n = 330,000); further: % of control where 0% means no effect; nearly all actives have a fitted effect of over 60% in size
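ELG1-luciferase HEK293T cells, 2,000/well; compound pinned in; 16 hr, 37 °C, 5% CO2; ONE-Glo, 30 min RT; luminescence on CCD imager.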
NPC1 promoter act = NPC1 promoter activation | actives 2.4% (n = 320,000) | Huh7 NPC1 promoter luciferase reporter, 24 h | AID 485313 | Potency, µM (top dose mostly 9.22 µM), for inactives: at the highest dose activation, most hits filed as activators; further: % of control where 0% means no effect; nearly all actives have a fitted effect of over 60% in size
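Luminescence from an NPC1 promoter-driven luciferase reporter in stably transfected Huh7 cells was measured after 24 h compound treatment at 37 °C, followed by 10 min ambient incubation with luciferase detection reagent.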
SMN2 splice up = enhancers of SMN2 splice variant expression. HEK293 SMN2-luciferase splicing reporter, luminescence, 30-36 h. Potency, µM (top dose mostly 46.1 µM), for inactives: at the top dose activity change, positive = activation, actives largely listed as activators. actives 2.8% (n = 210,000). AID 1458; further: % of control where 0% means no effect; nearly all actives have a fitted effect of over 55% in size
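HEK293 cells carry an SMN2 minigene-luciferase reporter in which exon 7 inclusion puts luciferase in frame. Cells were seeded at 2000 cells/well, attached for 10-12 hours, then exposed to compounds for 30-36 hours at 37C before ONE-Glo luminescence.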
FLuc modulator = counter-screen for miR-21 project: firefly luciferase inhibitors or activators; P08659; purified FLuc, Km substrates, luminescence inhibition; Potency, µM (doses to about 57.5 µM), for the others: at the top dose activity change, negative = inhibition, most hits filed as inhibitors; actives 6.9% (n = 360,000);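 further: plate controls were vehicle for no effect and reference inhibitor for full effect; nearly all actives have a fitted effect of over 55% in size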
Target sequence (P08659 whole entry, looked up): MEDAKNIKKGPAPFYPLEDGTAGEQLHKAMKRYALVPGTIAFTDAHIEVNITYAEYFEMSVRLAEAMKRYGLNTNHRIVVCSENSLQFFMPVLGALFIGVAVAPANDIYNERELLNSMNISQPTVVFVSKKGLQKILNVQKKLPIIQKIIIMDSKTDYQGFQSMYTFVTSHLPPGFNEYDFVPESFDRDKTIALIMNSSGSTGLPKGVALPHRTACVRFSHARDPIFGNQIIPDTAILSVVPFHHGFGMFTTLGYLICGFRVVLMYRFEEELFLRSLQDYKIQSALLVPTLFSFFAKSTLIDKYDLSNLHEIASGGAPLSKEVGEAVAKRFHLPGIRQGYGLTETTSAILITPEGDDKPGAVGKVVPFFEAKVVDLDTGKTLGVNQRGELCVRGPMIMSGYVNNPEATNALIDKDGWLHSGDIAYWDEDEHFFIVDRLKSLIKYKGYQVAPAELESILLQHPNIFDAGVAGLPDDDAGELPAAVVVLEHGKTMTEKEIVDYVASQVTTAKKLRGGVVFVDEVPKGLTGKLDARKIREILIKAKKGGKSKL
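Biochemical qHTS of compounds, final roughly 60 µM downward over six points, against 10 nM purified firefly luciferase using Km concentrations of substrates (10 uM D-luciferin, 10 uM ATP) in Tris acetate pH 7.5 buffer; luminescence output.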
Rab9 prom act = activates the Rab9 promoter | Huh7 Rab9 promoter-luciferase reporter, luminescence, 24 h | Potency, µM (titrated, usually from 9.22 µM), inactives show top-dose activation, negative = inhibition, actives largely listed as activators | actives 2.8% (n = 320,000) | AID 485297; further: % of control where 0% means no effect; nearly all actives have a fitted effect of over 60% in size
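Luminescence read-out: Huh7 cells stably expressing Rab9-luciferase, treated 24 h with compound at 37 °C, then lysed with luciferase reagent for 10 min at ambient before reading.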
Luc counter = counter-screen: inhibitors of Kinase-Glo firefly luciferase | Potency, µM (doses to about 38.3 µM), for inactives: at the highest dose activity change, negative = inhibition, most hits filed as inhibitors | actives 0.28% (n = 200,000) | Kinase-Glo luciferase, ATP luminescence, 8 min | Q27757; further: on the % scale 0 is the no-effect control and ±100 the full control effect; nearly all actives have a fitted effect of over 60% in size
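Luminescence was the read-out, taken after 8-minute incubation at ambient temperature. Luciferase turned over luciferin with 10 uM ATP in imidazole pH 7.2 buffer containing KCl, MgCl2, Tween 20 and BSA.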
Starred values were filed as active, the others as inactive; ? = inconclusive; / = not tested or not shown; ! = a repeat was not active; [ ] = remark or other dose. The call rests on the fitted dose curve; in most records, active means well fitted curve in the direction sought with a large enough effect; inconclusive means small, poorly fitted or top-dose-only effect, or another doubt; inactive means no such curve, though single readings can be large; an effect the other way counts as inactive or inconclusive. Potency means the concentration at half of the fitted maximal effect.

SMILES	ELG1 genotoxic	NPC1 promoter act	SMN2 splice up	FLuc modulator	Rab9 prom act	Luc counter
O=C(/C=C/c1ccc(Br)cc1)NC(=S)N1CCOCC1	5.7%	2.2%	/	13.5µM*	-3.5%	?
COc1ccccc1-c1cc(C(=O)Nc2ccccc2C(F)(F)F)no1	/	/	-6.9%	0.2%	/	/
CCN(CC)C(=O)COc1ccc2oc(-c3ccco3)cc(=O)c2c1	10.5%	13.7%	/	15.1µM*	26.6%	0.6%
On1c(-c2ccc(Cl)cc2)nc2ccccc21	9.6%	?	-26.9%	19µM*	?	?
O=C(NCc1ccco1)c1ccc(Cn2c(SCc3ccc(F)cc3)nc3cccnc32)cc1	/	/	/	6.01µM*	/	/
CC(=O)c1ccc(OCc2cc(C(=O)N3CCOCC3)no2)cc1	?	?	/	16.9µM*	?	/
COc1cccc(C(=O)Nc2cccc(-c3ccc(N4CCOCC4)nn3)c2)c1OC	0.9%	3.55µM*	/	0.379µM*	1.12µM*	/
O=C(CCn1c(=O)sc2ccccc21)NCCC1=CCCCC1	-7.8%	2.1%	4.1%	-3.5%	3.2%	-3.7%
Cc1cccc(/N=C/c2nc(-c3ccccc3Br)oc2O)n1	1.5%	-1.0%	-21.6%	7.57µM*	-1.7%	-2.8%
N[C@H](C(=O)O)c1nn[nH]n1	/	/	/	/	/	1.2%
COC(=O)c1ccc(NC(=O)c2ccc(C)cc2)o1	1.5%	14.6%	3.6%	19µM*	24.5%	0.8%
CN1C(=O)/C(=C/c2ccc(C(F)(F)F)cc2)Sc2ccc(C(=O)N3CCN(c4ccccn4)CC3)cc21	-12.3%	-6.4%	/	8.49µM*	-6.3%	/
Cc1cccnc1NC(=O)CNC(=O)c1cccs1	0.4%	-2.6%	/	1.0%	-5.1%	/
C#CC(C)(CC)NC(=O)Cn1nnc(-c2ccc(OCc3ccccc3F)cc2)n1 (stereo not drawn)	/	/	-32.0%	?	/	/
COCCN(CCOC)c1nc(-c2ccc(C)cc2)nc2ccccc12	-3.5%	20.7%	/	13.5µM*	29.3%	/
CCC1CSC(=Nc2ccc(C)cc2)N1C(=O)CN1C(=O)NC2(CCCC2)C1=O (stereo not drawn)	2.59µM*	0.562µM*	/	16.9µM*	0.794µM*	/
COC(=O)Sc1nnc(-c2ccc(Br)cc2)o1	7.2%	1.6%	-15.3%	19µM*	0.6%	-0.6%
COc1cc(C(=O)NCC(=O)N/N=C/c2ccc(-c3cccc([N+](=O)[O-])c3)o2)cc(OC)c1OC	-8.5%	-7.0%	/	-3.4%	1.8%	/
C#CCSc1nnc(-c2sc(-c3ccccc3)nc2C)n1C	0.5%	4.8%	-18.3%	?	16.0%	0.7%
COC(=O)CCCCCCCCC(=O)Nc1nc2ccccc2s1	-1.9%	-0.7%	22.2%	-1.8%	-0.9%	-2.5%
C/C=C\C(=O)Nc1cccc(C2=NOC3(C2)C[C@H](C(N)=O)N(C(=O)/C=C/CC)C3)c1 (stereo partly drawn)	3.9%	-4.1%	/	0.5%	-1.9%	/
CC(=O)c1ccccc1NS(=O)(=O)c1cc2c(cc1C)NC(=O)CO2	/	/	/	-3.2%	/	/
O=C(/C(=N\Nc1ccc(Br)cc1)Sc1nnnn1-c1ccccc1)c1ccccc1	-4.7%	-2.1%	13.7%	-0.1%	-9.8%	-0.3%
CNC(C)C#Cc1ccc2sc3cccc(OC)c3c(=O)c2c1 (stereo not drawn)	4.7%	6.3%	/	?	17.9%	/
CCc1nnc(NC(=O)CSc2ccc(-c3ccccc3OC)nn2)s1	8.2%	-7.4%	-3.4%	?	-3.7%	-1.3%
SMILES	ELG1 genotoxic	NPC1 promoter act	SMN2 splice up	FLuc modulator	Rab9 prom act	Luc counter
O/N=C/c1ccc(OCc2ccccc2)c(Br)c1	14.6µM*	18.8%	15.8µM*	7.57µM*	3.16µM*	0.2%
COCc1cc(=O)n2[nH]c(C)cc2n1	-0.6%	-6.4%	-18.5%	8.7%	-10.0%	-2.3%
COc1cc(-c2ccc(N=Nc3ccc4c(S(=O)(=O)O)cc(S(=O)(=O)O)c(N)c4c3O)c(OC)c2)ccc1N=Nc1ccc2c(S(=O)(=O)O)cc(S(=O)(=O)O)c(N)c2c1O	/	/	-12.4%[20.6 µM]	/	/	10µM*!
Cc1ccn2c(=O)c(C(=O)NCCc3ccc(S(N)(=O)=O)cc3)c(O)nc2c1	/	/	-0.5%	-3.9%	/	/
O=C(CN1CCN(C(=O)c2ccc(-c3nc4ccccc4s3)o2)CC1)Nc1ccccc1Cl	-7.0%	17.4%	/	?	14.0%	/
Cc1nc(/C(N)=N/OC(=O)c2cccc(Cl)c2)c(C(F)(F)F)o1	-0.9%	0.6%	/	?	-5.5%	/
CCn1c(-c2ccco2)nc2ccccc21	28.4%	22.5%	9.3%	19µM*	18.2%	-15.1%
Cn1c(-c2ccc3ccccc3n2)nc2cnccc21	?	3.98µM*	98.6%	8.49µM*	2.24µM*	-6.8%
C/C(CC(=O)Nc1cc(C)ccn1)=N\NC(=O)c1cccc(C)c1O	5.8µM*	-9.9%	/	?	14.3%	/
CCOC(=O)C1(Cc2ccccc2)CCCN(C2CCN(C(C)=O)CC2)C1 (stereo not drawn)	-0.8%	-1.0%	/	0.8%	-2.1%	/
O=[N+]([O-])c1cc(-c2nc(-c3ccccc3)no2)ccc1N1CCCC1	/	/	/	3.9%	/	/
O=C(NCCCC1CCCC1)C1CCC(=O)N(Cc2ccc(Cl)cc2)C1 (stereo not drawn)	-10.4%	2.1%	/	1.7%	10.0%	/
C=C(C)C(=O)N1CC2(CC(c3cccc(NC(=O)/C=C\C=C/C)c3)=NO2)C[C@H]1C(N)=O (stereo partly drawn)	1.4%	12.4%	/	16.9µM*	13.5%	/
CC(C)(C)n1cnc2cc(NC(=O)c3ccco3)ccc21	?	0.282µM*	/	9.53µM*	0.708µM*	/
CCCn1cnc2cc(NC(=O)c3cccs3)ccc21	12.5%	?	15.8µM*	10.7µM*	2.82µM*	-12.2%
Nc1c(-c2ccc(Cl)cc2)cnn1-c1cccc([N+](=O)[O-])c1	14.7%	29.2%	-4.5%	15.1µM*	?	-8.6%
COc1cccc(CCNC(=O)c2ccc(Cn3c(SCc4ccccc4)nc4cccnc43)cc2)c1	/	/	-16.8%	9.53µM*	/	/
O=C(O)c1cc(Cl)c(Cl)cc1C(=O)Nc1cccc2cccnc12	0.0%	0.1%	4.3%	-16.7%	1.2%	0.5%
Cc1cccc(-c2nc3c4ccccc4nc(N4CCN(c5ccccc5F)CC4)n3n2)c1	/	/	3.7%	-13.1%	/	/
Brc1ccccc1/C=N/Nc1ccccn1	?	0.9%	?	?	19.4%	-16.1%
COc1ccc(OC)c(N/C=C/C(=O)c2ccccc2)c1	?	?	/	0.0675µM*	?	/
Fc1ccccc1OCCSc1nnnn1-c1ccccc1	10µM*	2.51µM*	3.16µM*	3.01µM*	?	-4.6%
CC(C)NS(=O)(=O)c1ccc(OCC(=O)Nc2ccc(F)cc2F)cc1	3.3%	-1.3%	-12.9%	-0.5%	14.4%	0.0%
COc1ccc(C(=O)Nc2ccc(C(=O)Nc3cccc(C)c3)cc2)cc1	13µM*	-8.2%	/	2.9%	-11.5%	/
COc1cccc(C=O)c1OCCN1C(=O)c2ccccc2C1=O	-0.5%	-1.9%	/	2.9%	0.7%	/
